High-throughput results from PubChem BioAssay.
An excerpt weighted towards active compounds, which were near 7.2% of everything screened.
Sm TGR inh – qHTS Assay for the Inhibitors of Schistosoma Mansoni Peroxiredoxins. purified TGR, DTNB reduction, TNB absorbance 405 nm. 360,000 tested, 3% active. Schistosoma mansoni thioredoxin glutathione reductase (TGR), Q962Y6. Potency, µM (doses to about 114 µM), for the others: at the top dose activity change, negative = inhibition, actives largely listed as inhibitors; further: nearly all actives have a fitted effect of over 60% in size
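First, TGR (20 nM dispensed) and NADPH were mixed with compound. Second, a 15 min room-temperature incubation followed. Third, further NADPH and then DTNB were added to start the reaction. Finally, TNB absorbance was monitored kinetically.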
RE007 growth inh – qHTS Assay for Inhibitors of the HIV-1 protein Vpr. Potency, µM (series often up to 92.2 µM), without a hit: at the top dose activity change, negative = less growth, usual class: inhibitors. 360,000 tested, 0.21% active. S. pombe RE007 Vpr strain, BacTiter-Glo ATP luminescence, 24 h; active means well fitted falling curve with a large enough effect; inconclusive means small, poorly fitted or top-dose-only effect; inactive means no such curve, though single readings can be large or run the other way; further: nearly all actives have a fitted effect of over 50% in size
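Fission yeast RE007 carrying one integrated HIV-1 vpr copy, seeded at OD 0.01 in PMG+AL medium with 23 nL pinned compound. Grown 24 h at 30 degrees; viability read by BacTiter-Glo luminescence after 5 min.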
Lassa entry inh – qHTS for Inhibitors of binding or entry into cells for Lassa Virus; Lassa virus pseudotype entry inhibition, cell reporter; Potency, µM (doses to about 37.9 µM), for the others: at the highest dose activity change, negative = inhibition, usual class: inhibitors; 300,000 tested, 1.2% active; AID 540256, 2011; calls by dose curve; tested in HEK293 cells; further: nearly all actives have a fitted effect of over 50% in size
HCV inhibitor – qHTS Assay for Inhibitors of Hepatitis C Virus (HCV); Potency, µM (doses to about 41.8 µM), without a hit: at the top dose activity change, negative = inhibition, actives largely listed as inhibitors; Huh7.5.1 HCVcc-Cre infection, luciferase reporter, 44 h; 340,000 tested, 3.4% active
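Compounds are dispensed onto cells plated 4 h earlier at 1,000 per well, with HCVcc-Cre virus (about 0.5 moi) added next. Following 44 h of culture, luminescent signal is measured for 15 sec after 15 min with substrate at room temperature.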
Marburg entry inh – qHTS for inhibitors of binding or entry into cells for Marburg Virus; Marburg virus pseudotyped entry inhibition, cell reporter; Potency, µM (series often up to 37.8 µM), for the others: at the top dose activity change, negative = inhibition, usual class: inhibitors; 300,000 tested, 1.8% active; calls by dose curve; tested in HEK293 cells
FMDV antiviral – High Throughput Screening for Foot and Mouth Disease Virus Antivirals; Potency, µM (series often up to 57.9 µM), for inactives: at the highest dose activity change, negative = inhibition, actives largely listed as inhibitors; AID 1159524, 2015; 410,000 tested, 1.2% active; FMDV antiviral cell-based qHTS; calls by dose curve; tested in HEK293T cells; further: read-out not given here; nearly all actives have a fitted effect of over 45% in size
* marks the source's active call; other numbers are inactive results; u = inconclusive; x = not tested or not shown; [ ] = remark or other dose. Unless noted, the call rests on the fitted dose curve; in most records, active means well fitted curve in the direction sought with a large enough effect; inconclusive means small, poorly fitted or top-dose-only effect, or another doubt; inactive means no such curve, though single readings can be large; an effect the other way counts as inactive or inconclusive. On the % scale 0 is the no-effect control and ±100 the full control effect; potency means the concentration at half of the fitted maximal effect.

SMILES	Sm TGR inh	RE007 growth inh	Lassa entry inh	HCV inhibitor	Marburg entry inh	FMDV antiviral
Nc1ncnc2nc[nH]c12	2%	2%	x	-21%	x	7%
Cc1ccc(-c2cc(C(F)F)nc(NCC3CCCO3)n2)cc1 (configuration not stated)	-6%	20µM*	-9%	4µM*	0%[46.1 µM]	6%
CN(C)CCCN(CCCNC(=O)/C=N\O)Cc1ccccc1	x	x	x	x	-13%	x
O=C(Nc1ccc(OCC(F)(F)C(F)F)c(C(F)(F)F)c1)c1ccccc1O	-20%	-6%	u	6.3µM*	u	u
C[C@H]1COc2cc(N3CCCC3)ccc2S(=O)(=O)N1	x	x	1%[46.1 µM]	x	x	x
Cc1c(C(=O)N2CCCCC2)sc2ncnc(NCCN(C)C)c12	x	x	x	x	x	10%
O=C(CSc1ccc(Cl)cc1)Nc1nnc(-c2cccc([N+](=O)[O-])c2)s1	45µM*	9%	-1%	-23%	9%	-9%
Cc1ccc(-c2cc(C(=O)NCc3cnn(C)c3C)c3ccccc3n2)cc1C	6%	x	-16%[46.1 µM]	x	u	7%
OC(CNCCCN1CCCCC1)COc1ccccc1 (configuration not stated)	5%	25%	-1%	10µM*	u	-23%
COc1cccc(-c2n[nH]c(=S)n2Cc2ccco2)c1	35µM*	14%	x	2%	x	-17%
Cc1c2ccncc2cc2c1[nH]c1ccccc12	x	u	-29%[46.1 µM]	6.3µM*	u	4%
CCOCCCNC1=C(Cl)C(=O)c2ccccc2C1=O	1.8µM*	u	x	-13%	x	24%
COc1cccc(NC(=O)c2cc(-c3ccccn3)nc3ccccc23)c1	-2%	0%	-5%	u	-15%	-23%
Cc1nc(-c2ccc(S(=O)(=O)Nc3ccc(C#N)cc3)cc2)co1	1%	x	4%[46.1 µM]	x	x	87%
N=c1n(CCN2CCOCC2)c2ccccc2n1CC(=O)c1ccc(Cl)c(Cl)c1	9%	-28%	u	u	u	-18%
C#CC[N+](CC)(CC)CC#Cc1cccc(Cl)c1	-6%	-6%	-6%	-20%	-2%	0%
N=c1n(CCO)c2ccccc2n1CCOc1ccc(Cl)cc1Cl	-2%	7%	x	u	1%	28µM*
CC(C)NC(=O)CCn1c(SCc2c(F)cccc2Cl)nc2c(sc3ccccc32)c1=O	8%	x	26%[46.1 µM]	x	-18%[46.1 µM]	-4%
c1ccc2c(c1)[nH]c1cnccc12	-1%	-6%	17%	u	-33%	-16%
Cc1cc(C)c(Nc2nc3ccccc3n3c(C)nnc23)c(C)c1	8%	x	-4%[46.1 µM]	x	x	-15%
O=C(c1ccco1)N1CCN(S(=O)(=O)c2ccc(Br)s2)CC1	11µM*	-1%	0%	12%	7%	x
COc1ccc(-n2nnc(C(=O)Nc3ccccc3F)c2N)cc1	-3%	x	-4%[46.1 µM]	x	u	27%
COCC(C)OC(=O)/C(C#N)=C\c1coc2ccc(C)cc2c1=O (configuration not stated)	18µM*	-4%	1%	1%	0%	u
COC(=O)CSc1nc2sc3c(c2c(=O)n1-c1ccccc1)CCN(C)C3	35µM*	-4%	0%	u	5%	-3%
CCCCCn1c(CN2CCN(c3cc(Cl)ccc3C)CC2)nc2c1c(=O)[nH]c(=O)n2C	2%	0%	u	u	16µM*	28µM*
